# Bioassay records from PubChem BioAssay.
# In the library only some 5.7% were active in any assay of this set; here they are far more common.
# PI5P4K alpha inh: PI5P4K alpha (human) kinase inhibition | max response, % | P48426 | AID 652105 | PI5P4Kalpha enzyme, ADP-Glo luminescence, 60 min; stronger effect = lower value | 1.2% of 330,000 active; active = max response of -50% or lower; inconclusive = between -30% and -50%; inactive = -30% or higher; also: value at the top dose of about 77 µM; % is scaled to controls: 0 for no effect and ±100 for the full control effect
#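 Reactions run in 0.038 M HEPES pH 7.4, 0.28 mM EGTA, 0.1% CHAPS and 5% DMSO, with PI5P4Kalpha, substrate, compound and 5 microM ATP final, one hour at room temperature. Readout is ADP-Glo luminescence.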
# JMJD2E inh: JMJD2E (human) inhibition; Potency, µM (titrated, usually from 57.1 µM), for the others: at the top dose activity change, negative = inhibition, hits mostly inhibitors; B2RXH2; AID 2147; 1.6% of 230,000 active; JMJD2E catalytic domain, FDH-coupled NADH fluorescence (FDH is formaldehyde dehydrogenase); active = well fitted inhibition curve with a large enough effect, not every such curve was filed as active; inconclusive = small, poorly fitted or top-dose-only effect, or another doubt; inactive = no such curve, though single readings can be large or run the other way;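 also: potency is read from the fitted curve at half-maximal effect; 0% = wells with enzyme and -100% = buffer wells without enzyme; nearly all actives have a fitted effect of over 50% in size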
# JMJD2A Tudor: JMJD2A Tudor domain (human) inhibition | AlphaScreen JMJD2A-Tudor / H3K4me3 peptide binding | Potency, µM (highest dose often 114 µM), inactives show at the top dose activity change, negative = inhibition, hits mostly inhibitors | 4.4% of 390,000 active | AID 504339; also: potency is read from the fitted curve at half-maximal effect; % is scaled to controls: 0 for no effect and ±100 for the full control effect; nearly all actives have a fitted effect of over 50% in size
# BAZ2B block: BAZ2B (human) inhibition; 4.4% of 360,000 active; Potency, µM (series often up to 114 µM), inactives show top-dose activity change, negative = inhibition, most hits filed as inhibitors; AlphaScreen BAZ2B-H3K14Ac peptide displacement; also: potency is read from the fitted curve at half-maximal effect; % is scaled to controls: 0 for no effect and ±100 for the full control effect; nearly all actives have a fitted effect of over 60% in size
#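 AlphaScreen displacement of biotin-H3(5-23)K14Ac peptide (50 nM final) from BAZ2B (50 nM final) in PBS pH 7.4, 0.01% Tween-20; complex preformed 30 min RT, then compounds (top 110 uM) 30 min RT, beads 20 min dark.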
# HP1b binding inh: HP1-beta chromodomain-methylated histone interaction inhibition. 0.56% of 390,000 active. AlphaScreen HP1-beta / biotin-H3K9me3 peptide binding. Potency, µM (doses to about 114 µM), inactives show at the top dose activity change, negative = inhibition, usual class: inhibitors; also: potency is read from the fitted curve at half-maximal effect; nearly all actives have a fitted effect of over 70% in size
#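 AlphaScreen: HP1-beta (50 nM) preformed 30 min with biotin-H3(1-18)K9me3 peptide (50 nM) in PBS pH 7.4, 0.01% Tween-20. Compound added for 30 min at RT, then streptavidin donor/nickel chelate acceptor beads (10 ug/mL) for 30 min.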
# L3MBTL1 inh: inhibitors of human L3MBTL1; Q9Y468; AlphaScreen L3MBTL1–H3K9me1 peptide binding; Potency, µM (series often up to 57.1 µM), inactives show at the top dose activity, negative = inhibition, actives largely listed as inhibitors; 0.66% of 230,000 active; AID 485360; also: potency is read from the fitted curve at half-maximal effect; % is scaled to controls: 0 for no effect and ±100 for the full control effect; nearly all actives have a fitted effect of over 60% in size
#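 AlphaScreen proximity signal between nickel-chelate acceptor and streptavidin donor beads (final 10 ug/mL) reports binding of 50 nM L3MBTL1 to 75 nM biotin-H3 K9me1 peptide; complex incubated with compounds 30 min at room temperature; cefsulodin titration as control.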
# An asterisk follows results filed as active; ? = inconclusive; · = no result given; ! = a repeat was not active; [ ] = dose if it differs, or a comment. Unless noted, calls follow the shape of the dose curve; as a rule, active = well fitted inhibition curve with a large enough effect; inconclusive = small, poorly fitted or top-dose-only effect; inactive = no such curve, though single readings can be large or run the other way.
SMILES,PI5P4K alpha inh,JMJD2E inh,JMJD2A Tudor,BAZ2B block,HP1b binding inh,L3MBTL1 inh
NC(=O)N/N=C/c1c(F)c(F)c(F)c(F)c1F,?,10%,11µM*,-2%,-2%,9%
Oc1ccc(NCc2cccc(OCc3ccc(F)cc3)c2)cc1,-6,-2%,40µM*,-35%,?,?
Cc1ccc(C)c(N2CCN(C3=C(c4ccccc4)C(=O)c4ccccc43)CC2)c1,·,·,2.5µM*,?,?,·
CC(=O)Nc1ccc(N2CCCCC2)c(C(=O)Nc2cccc(C)c2)c1,·,-3%,-32%,?,9%,2%
CC1CCN(C(c2ccc(N(C)C)cc2)c2nnnn2C(C)(C)C)CC1 (centres undefined),3,?,56µM*,50µM*,?,·
COc1ccc(-c2nn(-c3ccccc3)cc2CNC[C@H]2O[C@@H](n3cnc4c(N)ncnc43)[C@H](O)[C@@H]2O)cc1,13,·,-9%,·,42%,-7%
Cc1ccc(OCC(COCc2ccccc2)NC(C)C)cc1 (centres undefined),4,·,1.4µM*,·,?,·
CCC(=O)NC(c1ccc(N(C)C)cc1)c1c(O)ccc2ccccc12 (centres undefined),-4,-6%,50µM*,28µM*,?,-8%
COc1ccc(-c2nc3ccccc3c(=O)n2Cc2ccco2)cc1COc1ccc(NC(C)=O)cc1,·,·,-21%,·,·,·
Cc1ccc(-c2[nH]nc(N)c2N=Nc2cccc(Cl)c2C)cc1,44,0%,?,14%,-18%,-14%
Cc1ccccc1C(OCCN(C)C)c1ccccc1 (centres undefined),2,?,28µM*!,0%,32%,-10%
O=C(Nc1ccc2oc(-c3ccccc3Cl)nc2c1)c1ncn[nH]1,·,?,28µM*,50µM*,10%,-17%
O=NN(CC(=O)NNc1ccccc1)CC(=O)NNc1ccccc1,-15,·,·,·,·,·
O=C(c1ccc(Cl)s1)N1CCN(S(=O)(=O)c2ccc(Cl)cc2)CC1,3,·,1%,·,29%[57 µM],5%
CC(C)Cn1c(=O)c2ccccc2n2c(CCC(=O)N3CCN(c4ccccc4F)CC3)nnc12,·,·,-11%,-9%,40%,·
C=CC(=O)Nc1cccc(Oc2ccnc3[nH]ccc23)c1,-72*,·,79µM*,·,?,·
CCCc1sc(N/N=C/c2ccccn2)nc1-c1ccc(F)cc1,·,-5%,45µM*,?,-20%,-9%
COc1ccc(S(=O)(=O)N(C)C[C@H]2Oc3ncc(-c4ccncc4)cc3C(=O)N([C@@H](C)CO)C[C@@H]2C)cc1,4,·,·,·,·,·
Cn1c(Cl)nc2ccccc21,-2,1%,?,-3%,16%,7%
CCOc1ccc(S(=O)(=O)NCc2ccccn2)cc1NC(=O)c1ccccc1,4,·,7.9µM*,-31%,15%,-4%
CCc1ccc(N=C2NC(=O)/C(=C/c3ccc(OCC(=O)O)cc3)S2)cc1,?,·,?,50µM*,4%,-9%
CN(C)C(CNC(=O)c1cccc(S(=O)(=O)NCc2ccccc2)c1)c1ccco1 (centres undefined),1,·,-2%,-8%,29%,-12%
NC(Cc1ccc2nonc2c1)C(=O)O (centres undefined),-4,-7%,8.9µM*,79µM*,-6%,4%
COc1cc(/C=N/N2CCN(C3c4ccccc4-c4ccccc43)CC2)ccc1O,34,1%,56µM*,35µM*,21%,-1%
CCC/C=C1/CCCOC(C(=O)NCc2ccc(C)o2)(C(F)(F)F)C1 (centres undefined),-8,·,-10%,·,24%,8%
SMILES,PI5P4K alpha inh,JMJD2E inh,JMJD2A Tudor,BAZ2B block,HP1b binding inh,L3MBTL1 inh
CCCCCC1(C)NC(=S)N(c2ccccc2)N1 (centres undefined),5,?,50µM*,?,-7%,·
O=C(Cn1c(=O)nc(-c2ccccc2)c2cc(Cl)ccc21)N1CCN(c2ccccc2F)CC1,·,·,-1%,-2%,5%,·
COc1ccccc1C1CCN(C(=O)c2ccccc2)CC1,1,·,2%,-2%,30%,·
Cc1ccc(OCC(=O)Nc2nnc(SCc3cc(=O)c4ccccc4[nH]3)s2)cc1C,·,·,-20%,0%,17%[57 µM],·
CCN1C(=O)/C(=C\c2nc3ccccc3c(=O)n2CC)c2ccccc21,2,?,16µM*,45µM*,?,-12%
C(=N\Nc1nc2ccccc2[nH]1)/c1c[nH]c2ccccc12,0,-30%,45µM*,45µM*,?,-15%
CCCCC1=CC2=C(OC(C)=O)C(=O)C(C)(OC(=O)CC)C(=O)C2=CO1 (centres undefined),·,-5%,·,·,·,·
N#Cc1cc(Oc2cccc3cccnc23)c(-n2nnc3ccccc32)cc1C#N,·,32µM*,-6%,-4%,42%,14%
O=C1CSC2(C(=O)N(Cc3c(F)cccc3Cl)c3ccccc32)N1c1ccc(F)c(F)c1 (centres undefined),·,·,-22%,1%[57.1 µM],55%,·
O=C(NCCCn1ccnc1)c1ccc2ccccc2c1,-4,·,-8%,-23%,32%,·
COc1cc(OC)c(OC)cc1CN1CCN(Cc2cccc(F)c2)CC1,0,·,56µM*,-31%,-15%,1%
Cc1ccc(NC(=O)C2CCCN(C(=O)c3cnn(-c4ccc(F)cc4)c3-n3cccc3)C2)c(Cl)c1 (centres undefined),·,·,-12%,-13%,32%,·
COC(=O)c1cc2oc3ccccc3c2n1Cc1nc(-c2ccccc2Cl)oc1C,·,·,-5%,0%,31%,·
COC(=O)/C(C#N)=C/c1c(N2CCN(c3ccccc3)CC2)nc2c(C)cccn2c1=O,1,·,?,-38%,4%,·
CC(=O)N(C)c1ccc(N=Cc2c(O)ccc3ccccc23)cc1,1,·,?,-29%,17%,-9%
COc1ccc(S(=O)(=O)N2CCN(Cc3ccccc3)CC2)cc1OC,4,·,-15%,-4%,18%,2%
COc1ccc(CN2CCN(C(=O)c3ccc4c(c3)CCC4)CC2)cc1OC,-6,·,-23%,·,7%,-4%
CC(=C\c1ccccc1)/C=C1/SC(=S)N(C(C(=O)O)C(C)C)C1=O (centres undefined),-8,-15%,?,71µM*,?,-5%
CCn1c(/C=C2/C(=O)N(C)c3ccccc32)nc2ccccc2c1=O,1,?,-28%[57.1 µM],35µM*,?,?
O=C1CCc2cc(S(=O)(=O)Nc3cccc(Cl)c3)ccc2N1,·,·,-11%,·,·,·
CC(C)(C)OC(=O)[C@H](CCCCN)NC(=O)c1nc[nH]c1C(=O)N[C@@H](CCCCN)C(=O)OC(C)(C)C,1,·,50µM*,·,46%,1%
N=C1CCC(=N)c2c1c(O)c1ccccc1c2O,-72*,?,14µM*,14µM*,20µM*,7.1µM*
CN(C/C=C/c1ccccc1[N+](=O)[O-])Cc1ccccc1,-4,·,28µM*,56µM*,?,-7%[2.29 µM]
Cn1c(O)c(C2=c3ccccc3=NC2=O)sc1=Nc1ccc(Cl)cc1,-20,-5%,-10%,4%,11%,-1%
